Reference: PubChem BioAssay (EPA / NIEHS)
Inconclusive results are not listed. More than one record can exist for a structure, and the calls need not agree. Activity calls are given as the source filed them. How the source made its calls, unless noted: active means hit-call score of the fitted dose curve at least 0.9, where 1 is the maximum; inconclusive means response in the unintended direction; inactive means score below 0.9.

Biological target: Peroxisome proliferator-activated receptor gamma (Homo sapiens) (UniProt P37231)
Experiment: OT_PPARg_PPARgSRC1_0480: Odyssey Thera (OT) 8-hour Protein-Complementation Assay for Peroxisome Proliferator-activated Receptor Gamma / SRC-1 Co-activator (AID 2283387);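 further: nuclear to cytoplasmic split Venus YFP fluorescence ratio reporting PPARg SRC-1 interaction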
Settings: not given
How it was run: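 Split-YFP (IFP1/IFP2) PPARg/SRC-1 reporter, HEK293T, 37 °C, 5% CO2; 8 h compound; formaldehyde fix + Draq5; high-content imaging, N/C ratio, ≥350 cells/image, positive direction vs DMSO.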

Sequence of Peroxisome proliferator-activated receptor gamma (Homo sapiens) (P37231 whole entry, looked up): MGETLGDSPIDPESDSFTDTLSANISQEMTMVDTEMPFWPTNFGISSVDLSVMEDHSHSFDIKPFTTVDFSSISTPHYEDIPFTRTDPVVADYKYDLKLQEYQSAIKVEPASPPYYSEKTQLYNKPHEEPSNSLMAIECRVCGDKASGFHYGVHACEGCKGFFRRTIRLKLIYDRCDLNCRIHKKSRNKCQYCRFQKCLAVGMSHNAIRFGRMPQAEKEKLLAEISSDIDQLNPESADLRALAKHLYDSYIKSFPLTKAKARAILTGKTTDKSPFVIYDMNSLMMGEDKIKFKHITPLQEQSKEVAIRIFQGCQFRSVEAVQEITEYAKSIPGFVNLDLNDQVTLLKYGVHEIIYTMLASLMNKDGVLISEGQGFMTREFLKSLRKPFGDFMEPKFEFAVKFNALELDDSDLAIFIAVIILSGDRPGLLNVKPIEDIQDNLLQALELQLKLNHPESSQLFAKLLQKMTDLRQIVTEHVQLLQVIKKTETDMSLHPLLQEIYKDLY

| SMILES | outcome | AC50 |
| --- | --- | --- |
| CC(C)N(Cc1ccccc1)C(=O)C(C)(C)C | inactive |  |
| C[C@]12C=CC3=C4CCC(=O)C=C4CC[C@H]3[C@@H]1CC[C@@H]2O | inactive |  |
| Nc1ccc(Cl)cc1N | inactive | 45.3 µM (active) |

Biological target: Peroxisome proliferator-activated receptor gamma (Homo sapiens) (UniProt P37231)
Experiment: OT_PPARg_PPARgSRC1_1440: Odyssey Thera (OT) 24-hour Protein-Complementation Assay for Peroxisome Proliferator-activated Receptor Gamma/ SRC-1 Co-activator (AID 2283388);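 further: nuclear to cytoplasmic ratio of reconstituted Venus YFP fluorescence in fixed imaged cells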
Settings: not given
How it was run: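 Cells carrying the PPARg/SRC-1 fragment-complementation reporter receive compound for 24 hours, are fixed and counterstained with Draq5, then imaged. Increased nuclear relative to cytoplasmic YFP fluorescence above DMSO baseline indicates binding activity.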

| SMILES | outcome |
| --- | --- |
| [Cl-].[Cl-].[Hg+2] | inactive |
| Cc1cccc(N)c1N | inactive |
| Cc1cc(N=Nc2ccccc2C)ccc1N | inactive |
| CCCCOC(=O)c1ccccc1C(=O)OCc1ccccc1 | inactive |
| CN(C)[C@@H]1C(=O)C(C(N)=O)=C(O)[C@@]2(O)C(=O)C3=C(O)c4c(O)cccc4[C@@](C)(O)[C@H]3C[C@@H]12 | inactive |
| CC(C)(C)C(O)(CCc1ccc(Cl)cc1)Cn1cncn1 (configuration not stated) | inactive |
| O=[N+]([O-])C(Br)(CO)CO | inactive |
| O=C(Oc1ccc(Br)cc1)N1CCN2CCC1CC2 | inactive |
| COC(=O)c1ccccc1N | inactive |
| CC(C)(OOC(C)(C)c1ccccc1)c1ccccc1 | inactive |
| O=C(Nc1ccccc1)c1ccccc1I | inactive |
| Cn1cc(-c2ccccc2)c(=O)c(-c2cccc(C(F)(F)F)c2)c1 | inactive |
| COP(=S)(OC)SCN1C(=O)c2ccccc2C1=O | inactive |
| CCCCCCCCn1sccc1=O | inactive |
| O=C(N[C@H](c1ccccc1)[C@@H]1CN2CCC1CC2)c1c(Cl)ccc(C(F)(F)F)c1Cl | inactive |
| C=CCc1ccc2c(c1)OCO2 | inactive |
| Nc1ccc(Oc2ccc(N)cc2)cc1 | inactive |
| Nc1ccc(N=Nc2ccccc2)cc1 | inactive |
| Nc1ccc([N+](=O)[O-])cc1 | inactive |
| Nc1ccc(Cc2ccc(N)cc2)cc1 | inactive |
| CCOC(=O)[C@]1(c2ccccc2)Oc2ccccc2[C@@H]1N | inactive |
| CCCCCCCCOC(=O)c1ccc(C(=O)OCCCCCCCC)c(C(=O)OCCCCCCCC)c1 | inactive |
| CC(C)N(Cc1ccccc1)C(=O)C(C)(C)C | inactive |
| C[C@]12C=CC3=C4CCC(=O)C=C4CC[C@H]3[C@@H]1CC[C@@H]2O | inactive |
| Nc1ccc(Cl)cc1N | inactive |

Read-out: not listed separately
Experiment: CEETOX_H295R_11DCORT: CeeTox H295R High-throughput Steroidogenesis Assay for 11-Deoxycortisol (11DCORT) (AID 2283432; active means hit-call score of the fitted dose curve at least 0.9, where 1 is the maximum; inactive means score below 0.9;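 on AC50: human adrenal H295R cells prestimulated with 10 µM forskolin for 48 h; 11-deoxycortisol secreted into the medium measured by LC-MS/MS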)
Settings: actives raise or lower the signal
How it was run: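 Steroidogenesis in human H295R cells: 48 h chemical exposure after forskolin priming, 11-deoxycortisol measured by LC-MS/MS.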

| SMILES | outcome | AC50 |
| --- | --- | --- |
| Cc1cccc(N)c1N | inactive |  |
| Cc1cc(N=Nc2ccccc2C)ccc1N | inactive |  |
| CCC(C)c1ccc(O)cc1 (configuration not stated) | inactive |  |
| CC(C)(C)C(O)(CCc1ccc(Cl)cc1)Cn1cncn1 (configuration not stated) |  | 1.85 µM (active) |
| O=C(Oc1ccc(Br)cc1)N1CCN2CCC1CC2 |  | 6.83 µM (active) |
| O=C(Nc1ccccc1)c1ccccc1I |  | 27.8 µM (active) |
| Cn1cc(-c2ccccc2)c(=O)c(-c2cccc(C(F)(F)F)c2)c1 | inactive |  |
| COP(=S)(OC)SCN1C(=O)c2ccccc2C1=O | inactive |  |
| Nc1ccc(Oc2ccc(N)cc2)cc1 |  | 24.2 µM (active) |
| Nc1ccc(N=Nc2ccccc2)cc1 |  | 36.7 µM (active) |
| Nc1ccc(Cc2ccc(N)cc2)cc1 |  | 40.3 µM (active) |
| CCOC(=O)[C@]1(c2ccccc2)Oc2ccccc2[C@@H]1N |  | 2.19 µM (active) |
| Nc1ccc(Cl)cc1N | inactive |  |
